Data reported in PubChem BioAssay AID1851 (National Center for Advancing Translational Sciences (NCATS), 2009).
“And” between values parts separate entries of the source, which are not always exact repeats. Equal entries are not always repeated. Hit rate of the full screen: of about 16,000 compounds, about 5,700 (36%) were called active. Inconclusive results (about 24%) are left out. Calls follow the shape of the dose curve; as a rule, active = well fitted curve in the direction sought with a large enough effect; inconclusive = small, poorly fitted or top-dose-only effect, or effect the other way; inactive = no such curve, though single readings can be large or run the other way. The list shows a part of the results.

Biological target: Cytochrome P450 1A2 (Homo sapiens) (UniProt P05177)
Sequence (P05177 whole entry, looked up): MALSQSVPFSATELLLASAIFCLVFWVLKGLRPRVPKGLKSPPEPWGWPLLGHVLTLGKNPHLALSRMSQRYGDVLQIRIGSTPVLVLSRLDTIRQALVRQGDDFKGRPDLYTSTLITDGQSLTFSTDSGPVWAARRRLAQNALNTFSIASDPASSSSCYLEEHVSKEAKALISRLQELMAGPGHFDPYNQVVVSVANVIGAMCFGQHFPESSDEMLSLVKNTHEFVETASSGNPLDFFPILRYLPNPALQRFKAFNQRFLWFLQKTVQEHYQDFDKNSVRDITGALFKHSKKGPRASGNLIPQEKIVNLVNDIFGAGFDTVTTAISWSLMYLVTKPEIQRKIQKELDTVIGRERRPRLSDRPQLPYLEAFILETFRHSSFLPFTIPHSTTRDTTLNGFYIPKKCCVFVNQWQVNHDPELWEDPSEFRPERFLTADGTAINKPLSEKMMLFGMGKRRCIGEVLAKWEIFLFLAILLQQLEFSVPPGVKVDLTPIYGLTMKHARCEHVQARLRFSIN
Test: Cytochrome panel assay with activity outcomes
Conditions: recombinant CYP, pro-luciferin dealkylation, luminescence, p450-cyp1a2; series mostly up to 57.1 µM
% is scaled to controls: 0 for no effect and ±100 for the full control effect.

Compound | AC50 | activity, negative = inhibition
CCn1c(COc2ccc(OC)cc2)nc2ccccc21 | 14.1 µM (active) | –
O=C(CN1C(=O)c2ccccc2C1=O)NC1(C(=O)O)CCCC1 | – | -2.12% [at 2.29 µM] (inactive)
Cc1ccccc1N1C(=O)c2cc(S(N)(=O)=O)c(Cl)cc2N[C@H]1C | – | 0.243% [at 25.6 µM] (inactive)
COc1cc(-c2ccc(=O)[nH]n2)ccc1OC(F)F | 5.01 µM (active) | –
Cc1ncc([N+](=O)[O-])n1CCO | inactive | –
COc1ccc(CNc2ncnc3ccc(-c4cccnc4)cc23)c(OC)c1 | 0.398 µM (active) | –
CN(C(=O)c1c(O)c2ccccc2n(C)c1=O)c1ccccc1 | inactive | –
COc1ccc(NC(=O)c2cc3n(n2)C(C(F)(F)F)CC(c2ccc4c(c2)OCO4)N3)cc1OC (configuration not stated) | inactive | –
CC1CCN(S(=O)(=O)c2ccc3c(c2)C(=NO)c2cc(S(=O)(=O)N4CCC(C)CC4)ccc2-3)CC1 | inactive | –
CCN1CCN(c2cc(=O)n(-c3cc(Cl)ccc3C)c(=O)[nH]2)CC1 | inactive | –
Cc1noc(C)c1C(=O)N1CCC2(CCCN(c3ccncc3)C2)CC1 | inactive | –
COC(=O)c1cccc(NC(=O)CCCOc2ccccc2)c1 | 0.891 µM (active) | –
O=C(OCCN1CCCCC1)c1c[nH]c2ccccc12 | 12.6 µM (active) and 15.8 µM (active) | –
O=C(Oc1ccc(C(=S)N2CCOCC2)cc1Br)c1cc(Cl)ccc1Cl | inactive | –
CCNc1ncc2nc(C)c(=O)n(CCC#N)c2n1 | 12.6 µM (active) | –
COc1ccc(NC(=O)CC#N)cc1OC | 15.8 µM (active) | –
Nc1ccccc1CCCC(=O)O | – | 4.62% [at 11.4 µM] (inactive)
COc1ccc(CC(=O)Nc2ccc(-c3nnc(-c4ccccc4)o3)cc2)cc1 | inactive | –
Cn1c(=O)c2c(nc(N/N=C\c3ccccc3C(=O)O)n2C)n(C)c1=O | – | 5.78% [at 11.4 µM] (inactive)

Compound | AC50 | activity, negative = inhibition
CCOC(=O)c1sc(NC(C)=O)nc1-c1ccccc1 | 2.82 µM (active) | –
CN(C)c1nc(-c2ccccc2C(F)(F)F)nc2ccccc12 | 0.251 µM (active) | –
COCCNc1ncnc2ccc(-c3cccc(OC)c3)cc12 | 0.794 µM (active) | –
COc1cccc(C(=O)Nc2ccc(-c3nnc(-c4ccco4)o3)cc2)c1 | inactive | –
Cc1cc(C)cc(-n2c(O)c(C=NC3CCS(=O)(=O)C3)c3ccccc3c2=O)c1 (configuration not stated) | inactive | –
O=C1CN=C(Nc2ccccc2)N1Cc1cccs1 | 12.6 µM (active) | –
O=C(Nc1ccccn1)c1ccco1 | 11.2 µM (active) | –
COc1ccc(NC(=O)N2CCC3(CC2)CCN(C(=O)c2cccn2C)CC3)cc1 | inactive | –
Fc1cccc(F)c1C(Nc1nncs1)Nc1nncs1 | – | 12.3% [at 2.29 µM] (inactive)
O=C(O)[C@H]1CCCN(CCC=C(c2ccccc2)c2ccccc2)C1 | inactive | –
CN(Cc1cc(C(C)(C)C)cc(Br)c1O)Cc1cc(C(C)(C)C)cc(Br)c1O | 3.16 µM (active) | –
CN1CCN(c2nc3c(c(=O)n(C)c(=O)n3C)n2C)CC1 | – | -16.8% [at 2.29 µM] (inactive)
Cn1c(=O)c2c(n(Cc3ccccc3)c1=O)NC(=O)C2CC(=O)NCc1cccc(Cl)c1 (configuration not stated) | inactive | –
COc1ccc(OC)c(C2C(C(=O)Nc3nc4ccccc4s3)=C(C)NC3=C2C(=O)CCC3)c1 (configuration not stated) | 1.41 µM (active) | –
CC[C@]1(O)C[C@H]2CN(CCc3c([nH]c4ccccc34)[C@](C(=O)OC)(c3cc4c(cc3OC)N(C=O)[C@H]3[C@@](O)(C(=O)OC)[C@H](OC(C)=O)[C@@]5(CC)C=CCN6CC[C@]43[C@H]65)C2)C1 | inactive | –
O=C1C(Cl)=C(Sc2nnc3c4ccccc4c4ccccc4c3n2)C(=O)c2ccccc21 | 0.398 µM (active) | –
CCCCN(CC)C(=O)Cc1ccccc1OC | 14.1 µM (active) | –
NC(=O)Cn1c(=O)n(Cc2ccco2)c(=O)c2c3c(sc21)CCCCC3 | 4.47 µM (active) | –
Cc1cc(C(=O)CSc2nnc(-c3ccccc3)o2)c(C)n1CC1COc2ccccc2O1 (configuration not stated) | inactive | –

Compound | AC50 | activity, negative = inhibition
COc1cc(/C=N/NC(=O)c2cccc([N+](=O)[O-])c2)ccc1OCc1ccc(C)cc1 | inactive | –
Cc1ccc(S(=O)(=O)N[C@H]2COC(=O)[C@@H](C)COC(=O)[C@H](C)NC(=O)C/C=C\[C@H]2C)cc1 | – | -11.4% [at 11.4 µM] (inactive)
CN(Cc1ccco1)c1ccnc(-c2cccnc2)n1 | 0.794 µM (active) | –
COc1cccc(-c2ccc3ncnc(NCc4ccc(OC)cc4OC)c3c2)c1 | 2.51 µM (active) | –
CN1CCN(c2ncc3nc(CCc4ccccc4)c(=O)n(Cc4cccs4)c3n2)CC1 | 15.8 µM (active) | –
COc1ccc(CCNC(=O)C2CCN(S(=O)(=O)N3CC(C)CC(C)C3)CC2)cc1OC (configuration not stated) | inactive | –
COc1ccc(CNc2cc(-c3cccnc3)ncn2)c(OC)c1 | 1.26 µM (active) | –
O=[N+]([O-])c1cc(/C=N/O)ccc1SCc1ccccc1 | 0.891 µM (active) | –
COc1ccc2c(OC)c3ccoc3nc2c1OC | 0.0794 µM (active) | –
Cc1noc(C)c1-c1cncnc1N1CCN(C)CC1 | inactive | –
CC(C)OCCCN1C(=O)c2ccccc2C1C(=O)NC1CCCCC1 (configuration not stated) | inactive | –
COc1cccc(Cn2c(=O)c(-c3ccc(Cl)cc3)nc3cnc(OC)nc32)c1 | 3.98 µM (active) | –
O=C(O)C1(C(=O)O)CCN(S(=O)(=O)c2ccccc2)CC1 | – | 13.9% [at 2.29 µM] (inactive)
Clc1ccc(Sc2ccc(/C=N/n3cnnc3)o2)cc1 | 14.1 µM (active) | –
COc1cccc(OC)c1OCCNC[C@@H]1COc2ccccc2O1 | 12.6 µM (active) and 25.1 µM (active) | –
CCCS(=O)(=O)N1CCCC(C(=O)NCC2CCCO2)C1 (configuration not stated) | inactive | –
COc1ccc2cc(C(=O)Nc3ccc(F)cc3)sc(=O)c2c1OC | 1.12 µM (active) | –
CCN1C(=O)N[C@@H](c2ccccc2)C1=O | inactive | –
COC(=O)c1ccccc1NC(=O)CSc1nnc(C(CO)NC(=O)c2ccccc2Cl)n1C (configuration not stated) | inactive | –
